Records with an inconclusive call do not appear. Activity calls are given as the source filed them. The calls were made as follows, unless noted: active = hit-call score of the fitted dose curve at least 0.9, where 1 is the maximum; inactive = score below 0.9.
Tests used:
[1] = ATG_CRE_CIS: Attagene CIS-FACTORIAL HepG2 Assay for human cAMP Responsive Element (CRE) binding protein 3 (AID 2282926); conditions: HepG2 CRE cis-reporter, Attagene multiplexed mRNA; actives raise or lower the signal
Summary of the method: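 HepG2 cells transiently transfected with cis-element-driven multiple reporter transcription units; CRE reporter mRNA measured 24 h after dosing by RT-PCR, 6-FAM labelling, HpaI digestion and capillary electrophoresis. Bidirectional fit versus DMSO baseline.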

[2] = ATG_M_32_CIS: Attagene CIS-FACTORIAL HepG2 Assay for M32 Transcription Factor (Internal Marker) (AID 2282949); conditions: HepG2 Attagene cis-factorial M32 reporter, mRNA; actives raise or lower the signal;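 also: background control marker of the multiplexed CIS panel rather than a real target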
Summary of the method: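 Fluorescent capillary electrophoresis peaks of HpaI-digested, FAM-labelled RT-PCR reporter products give the signal. Source: transiently transfected human liver HepG2 cells, 24 h after chemical dosing; bidirectional fitting against DMSO.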

[3] = biological target: Hypoxia-inducible factor 1-alpha (Homo sapiens) (UniProt Q16665); test: ATG_HIF1a_CIS: Attagene CIS-FACTORIAL HepG2 Assay for human Hypoxia Inducible Factor 1 (HIF1A) (AID 2282951); conditions: HepG2 Attagene cis-factorial HIF1a reporter transcription; actives raise or lower the signal
Chain of Hypoxia-inducible factor 1-alpha (Homo sapiens) (Q16665 whole entry, looked up): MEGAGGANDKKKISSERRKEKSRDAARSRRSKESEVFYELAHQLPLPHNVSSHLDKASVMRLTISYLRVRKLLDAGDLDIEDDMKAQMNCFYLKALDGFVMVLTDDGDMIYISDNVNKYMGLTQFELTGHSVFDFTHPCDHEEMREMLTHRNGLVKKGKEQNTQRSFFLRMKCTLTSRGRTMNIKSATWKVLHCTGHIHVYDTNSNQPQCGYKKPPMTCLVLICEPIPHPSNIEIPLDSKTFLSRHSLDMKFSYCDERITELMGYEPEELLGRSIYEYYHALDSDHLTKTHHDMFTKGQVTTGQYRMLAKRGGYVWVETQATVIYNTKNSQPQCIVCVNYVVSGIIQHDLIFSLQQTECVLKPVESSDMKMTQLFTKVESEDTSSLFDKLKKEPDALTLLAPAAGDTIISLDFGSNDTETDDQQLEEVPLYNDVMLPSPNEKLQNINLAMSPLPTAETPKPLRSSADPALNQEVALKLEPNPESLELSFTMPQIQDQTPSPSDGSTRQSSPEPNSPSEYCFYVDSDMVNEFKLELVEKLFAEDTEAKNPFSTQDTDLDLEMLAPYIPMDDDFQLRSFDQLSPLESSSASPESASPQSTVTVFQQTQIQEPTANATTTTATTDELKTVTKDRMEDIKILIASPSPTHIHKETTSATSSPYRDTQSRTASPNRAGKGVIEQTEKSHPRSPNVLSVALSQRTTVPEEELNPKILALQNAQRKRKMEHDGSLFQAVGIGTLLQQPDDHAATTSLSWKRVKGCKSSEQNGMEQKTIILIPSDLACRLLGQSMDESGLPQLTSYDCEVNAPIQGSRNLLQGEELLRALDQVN
Summary of the method: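 In this multiplexed cell assay, HepG2 cells bearing transfected cis reporters are dosed for 24 h and reporter mRNA is read by RT-PCR plus capillary electrophoresis; signal increases and decreases are both scored against DMSO.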

[4] = biological target: Hepatocyte nuclear factor 6 (Homo sapiens) (UniProt Q9UBC0); test: ATG_HNF6_CIS: Attagene CIS-FACTORIAL HepG2 Assay for human Hepatocyte Nuclear Factor 6 (HNF6) (AID 2282952); conditions: HepG2 Attagene cis-factorial HNF6 reporter transcription; actives raise or lower the signal
Chain of Hepatocyte nuclear factor 6 (Homo sapiens) (Q9UBC0 whole entry, looked up, the tested form may be a part): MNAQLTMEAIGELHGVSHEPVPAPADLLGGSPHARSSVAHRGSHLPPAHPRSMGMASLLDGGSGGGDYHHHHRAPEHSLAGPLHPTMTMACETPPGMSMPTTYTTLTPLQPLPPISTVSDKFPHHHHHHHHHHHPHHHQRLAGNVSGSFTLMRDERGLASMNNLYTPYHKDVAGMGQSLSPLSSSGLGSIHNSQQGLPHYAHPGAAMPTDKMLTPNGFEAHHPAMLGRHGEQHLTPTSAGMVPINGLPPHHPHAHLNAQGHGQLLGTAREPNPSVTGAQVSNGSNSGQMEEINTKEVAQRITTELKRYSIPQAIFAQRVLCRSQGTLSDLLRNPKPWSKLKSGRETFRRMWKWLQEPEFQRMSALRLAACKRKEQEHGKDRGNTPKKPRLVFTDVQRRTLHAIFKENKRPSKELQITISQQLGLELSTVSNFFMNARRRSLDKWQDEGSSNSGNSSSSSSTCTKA
Summary of the method: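 HepG2 cells transiently transfected with cis-element-driven multiplexed reporter units measuring endogenous transcription factor activity. After 24 h exposure, reporter mRNA quantified by RT-PCR, FAM-labelled fragments and capillary electrophoresis; bidirectional fitting versus DMSO.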

[5] = biological target: Heat shock factor protein 1 (Homo sapiens) (UniProt Q00613); test: ATG_HSE_CIS: Attagene CIS-FACTORIAL HepG2 Assay for human Heat Shock Transcription Factor 1 (HSE) (AID 2282953); conditions: HepG2 HSE cis-reporter, Attagene RNA transcription; actives raise or lower the signal
Chain of Heat shock factor protein 1 (Homo sapiens) (Q00613 whole entry, looked up): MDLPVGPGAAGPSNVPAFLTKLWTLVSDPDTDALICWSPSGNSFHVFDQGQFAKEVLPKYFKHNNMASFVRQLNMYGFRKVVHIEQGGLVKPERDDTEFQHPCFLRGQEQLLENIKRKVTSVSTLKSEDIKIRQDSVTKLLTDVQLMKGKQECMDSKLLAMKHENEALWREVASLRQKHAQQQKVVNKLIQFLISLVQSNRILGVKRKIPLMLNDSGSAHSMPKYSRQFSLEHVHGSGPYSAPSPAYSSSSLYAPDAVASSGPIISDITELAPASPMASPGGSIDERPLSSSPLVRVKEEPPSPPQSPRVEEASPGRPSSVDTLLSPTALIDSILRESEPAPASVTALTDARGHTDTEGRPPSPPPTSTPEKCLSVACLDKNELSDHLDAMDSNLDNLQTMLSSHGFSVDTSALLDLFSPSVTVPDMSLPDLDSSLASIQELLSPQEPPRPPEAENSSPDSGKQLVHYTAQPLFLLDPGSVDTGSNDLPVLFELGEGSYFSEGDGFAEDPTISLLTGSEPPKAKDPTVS
Summary of the method: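 HepG2 cells transfected with cis-promoter reporter units sensing endogenous transcription factor activity; reporter mRNA quantified 24 h post-dose by RT-PCR and capillary electrophoresis of 6-FAM-labelled products. Bidirectional fitting against DMSO.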

[6] = ATG_RORE_CIS: Attagene CIS-FACTORIAL HepG2 Assay for human RAR-related Orphan Receptor Element (RORE) (AID 2282959); conditions: HepG2 Attagene cis-factorial RORE reporter, mRNA; actives raise or lower the signal
Summary of the method: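 Fluorescence intensity of reporter-specific cDNA fragments, separated by capillary electrophoresis, gives the signal. Source: HepG2 liver cells transiently transfected with cis-element reporters and exposed 24 h; DMSO-normalized bidirectional fit.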

[7] = ATG_TAL_CIS: Attagene CIS-FACTORIAL HepG2 Assay for human TAL Basal Promoter (AID 2282966); conditions: HepG2 Attagene cis-factorial TAL promoter reporter; actives raise or lower the signal;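 also: background control endpoint measuring basal TAL promoter reporter mRNA not a specific factor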
Summary of the method: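 HepG2 cells transiently transfected with multiplexed cis-promoter reporter units, dosed 24 h. Reporter mRNA quantified by RT-PCR, 6-FAM labelling, HpaI digestion and capillary electrophoresis; TAL basal promoter serves as background control, fitted bidirectionally versus DMSO.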

[8] = ATG_TGFb_CIS: Attagene CIS-FACTORIAL HepG2 Assay for human Transforming Growth Factor (TGF) (AID 2282967); conditions: HepG2 Attagene CIS TGFb reporter, mRNA transcription; actives raise or lower the signal
Summary of the method: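 HepG2 cells transiently transfected with cis-promoter-driven multiple reporter units measure endogenous TF activity; reporter mRNA quantified at 24 h by RT-PCR, FAM labeling, HpaI digestion and capillary electrophoresis. Bidirectional fit vs DMSO.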

[9] = biological target: X-box-binding protein 1 (Homo sapiens) (UniProt P17861); test: ATG_Xbp1_CIS: Attagene CIS-FACTORIAL HepG2 Assay for human X-box Binding Protein 1 (XBP1) (AID 2282972); conditions: HepG2 XBP1 cis-element reporter, Attagene multiplex; actives raise or lower the signal
Chain of X-box-binding protein 1 (Homo sapiens) (P17861 whole entry, looked up): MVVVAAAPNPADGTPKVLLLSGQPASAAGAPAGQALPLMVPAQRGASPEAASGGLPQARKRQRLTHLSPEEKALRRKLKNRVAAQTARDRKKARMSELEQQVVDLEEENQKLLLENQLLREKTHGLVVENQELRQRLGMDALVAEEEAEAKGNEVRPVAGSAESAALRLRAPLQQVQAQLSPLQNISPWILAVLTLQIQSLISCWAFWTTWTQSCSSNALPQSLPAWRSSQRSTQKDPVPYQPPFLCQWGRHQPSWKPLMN
Summary of the method: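 HepG2 cells transiently transfected with cis-regulated multiple reporter transcription units; endogenous transcription factor activity measured 24 hours after chemical dosing. Reporter mRNA quantified by RT-PCR, 6-FAM primer extension, HpaI digestion and capillary electrophoresis; bidirectional fitting versus DMSO.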

[10] = ATG_M_32_TRANS: Attagene TRANS-FACTORIAL HepG2 Assay for M32 Transcription Factor (Internal Marker) (AID 2282984; active = hit-call score of the fitted dose curve at least 0.9, where 1 is the maximum;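 also: transcript level of a background control reporter unit measured by RT-PCR and capillary electrophoresis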); conditions: HepG2 Attagene TRANS M32 internal marker reporter
Summary of the method: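 Human hepatoma HepG2, transient MRTU transfection, 24 h treatment. RNA → RT-PCR → fluorescent primer extension → HpaI digest (2 h, 37 C) → CE. Positive-direction fit vs DMSO.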

[11] = biological target: Transcriptional activator Myb (Homo sapiens) (UniProt P10242); test: ATG_Myb_CIS: Attagene CIS-FACTORIAL HepG2 Assay for human Myeloblastosis (Myb) Proto-Oncogene Transcription Factor (AID 2282986); conditions: HepG2 Attagene CIS-FACTORIAL Myb reporter transcription; actives raise or lower the signal
Chain of Transcriptional activator Myb (Homo sapiens) (P10242 whole entry, looked up): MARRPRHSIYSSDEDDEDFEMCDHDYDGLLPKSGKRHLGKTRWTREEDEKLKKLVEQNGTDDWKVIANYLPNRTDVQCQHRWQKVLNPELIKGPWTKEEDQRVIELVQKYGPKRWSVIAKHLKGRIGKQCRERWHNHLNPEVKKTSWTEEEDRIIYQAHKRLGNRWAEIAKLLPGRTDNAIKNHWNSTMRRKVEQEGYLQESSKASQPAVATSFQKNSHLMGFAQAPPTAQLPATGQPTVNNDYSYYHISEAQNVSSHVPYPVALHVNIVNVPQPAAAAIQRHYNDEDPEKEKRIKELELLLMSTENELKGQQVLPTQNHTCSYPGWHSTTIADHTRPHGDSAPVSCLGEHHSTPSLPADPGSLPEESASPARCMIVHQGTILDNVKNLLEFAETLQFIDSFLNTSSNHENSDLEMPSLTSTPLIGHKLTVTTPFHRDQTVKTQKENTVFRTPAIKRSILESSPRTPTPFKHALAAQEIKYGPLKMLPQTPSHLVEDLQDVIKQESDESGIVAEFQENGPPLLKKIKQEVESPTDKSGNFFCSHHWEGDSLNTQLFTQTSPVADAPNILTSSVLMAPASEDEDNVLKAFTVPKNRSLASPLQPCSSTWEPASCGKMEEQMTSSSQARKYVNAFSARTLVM
Summary of the method: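 Fluorescence signals from capillary electrophoresis of RT-PCR-amplified reporter cDNA give the read-out. Cells: HepG2 transfected with multiple cis-regulated reporter units. Exposure lasts 24 hours; DMSO defines baseline for gain or loss of signal.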

[12] = biological target: Nuclear respiratory factor 1 (Homo sapiens) (UniProt Q16656); test: ATG_NRF1_CIS: Attagene CIS-FACTORIAL HepG2 Assay for human Nuclear Respiratory Factor 1 (NRF1) Orphan Gene (AID 2282987); conditions: HepG2 NRF1 cis-element reporter, Attagene multiplex; actives raise or lower the signal
Chain of Nuclear respiratory factor 1 (Homo sapiens) (Q16656 whole entry, looked up): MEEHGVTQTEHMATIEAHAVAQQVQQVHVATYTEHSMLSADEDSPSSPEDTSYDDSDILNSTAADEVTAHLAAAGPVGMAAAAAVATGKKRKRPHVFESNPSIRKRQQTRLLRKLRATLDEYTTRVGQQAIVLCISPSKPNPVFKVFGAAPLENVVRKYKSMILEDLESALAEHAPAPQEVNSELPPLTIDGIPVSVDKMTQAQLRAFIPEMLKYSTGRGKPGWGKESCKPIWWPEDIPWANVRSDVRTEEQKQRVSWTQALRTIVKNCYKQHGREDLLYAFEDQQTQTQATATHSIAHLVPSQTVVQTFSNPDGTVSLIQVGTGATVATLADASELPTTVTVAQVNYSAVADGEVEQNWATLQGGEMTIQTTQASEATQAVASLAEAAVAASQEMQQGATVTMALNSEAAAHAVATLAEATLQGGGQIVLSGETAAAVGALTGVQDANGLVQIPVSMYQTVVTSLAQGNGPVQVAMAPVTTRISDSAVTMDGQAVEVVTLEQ
Summary of the method: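 Transcriptional reporter readout, one component of a 52-endpoint multiplexed HepG2 panel. Exposure 24 h; mRNA detected via RT-PCR and fluorescent capillary electrophoresis; fitting in both directions against DMSO.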

[13] = ATG_NFI_CIS: Attagene CIS-FACTORIAL HepG2 Assay for human Nuclear Factor I (NFI) (AID 2282989); conditions: HepG2 cis-regulatory reporter, NFI response element transcription; actives raise or lower the signal
Summary of the method: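 Endogenous TF activity in HepG2 cells transiently transfected with cis-element-driven multiplexed reporter units, read 24 h after dosing. Reporter mRNA quantified by RT-PCR, 6-FAM labelling, HpaI digestion and capillary electrophoresis; bidirectional fit versus DMSO.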

[14] = biological target: Myc proto-oncogene protein (Homo sapiens) (UniProt P01106); test: ATG_Myc_CIS: Attagene CIS-FACTORIAL HepG2 Assay for human Myelocytomatosis (Myc) Proto-Oncogene Transcription Factor (AID 2282990); conditions: HepG2, Attagene cis-reporter transcription factor activity; actives raise or lower the signal
Chain of Myc proto-oncogene protein (Homo sapiens) (P01106 whole entry, looked up): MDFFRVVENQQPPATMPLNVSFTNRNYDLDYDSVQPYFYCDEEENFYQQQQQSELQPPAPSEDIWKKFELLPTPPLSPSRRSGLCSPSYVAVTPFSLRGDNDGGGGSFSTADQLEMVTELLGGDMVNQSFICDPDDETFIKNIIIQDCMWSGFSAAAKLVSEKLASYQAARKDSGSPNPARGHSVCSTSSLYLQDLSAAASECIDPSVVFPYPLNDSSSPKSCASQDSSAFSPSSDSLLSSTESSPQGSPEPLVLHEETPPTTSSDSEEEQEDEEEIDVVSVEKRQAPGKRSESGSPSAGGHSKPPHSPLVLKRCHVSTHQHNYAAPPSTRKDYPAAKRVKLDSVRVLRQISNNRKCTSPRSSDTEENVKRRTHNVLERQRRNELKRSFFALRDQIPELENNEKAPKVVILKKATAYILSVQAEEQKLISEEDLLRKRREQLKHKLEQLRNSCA
Summary of the method: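 HepG2 cells transiently transfected with multiple cis-promoter-driven reporter transcription units, so endogenous TF activity is read. After 24 h compound exposure, reporter mRNA was quantified by RT-PCR, 6-FAM labelling, HpaI digestion and capillary electrophoresis; bidirectional fit versus DMSO.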

[15] = ATG_NF_kB_CIS: Attagene CIS-FACTORIAL HepG2 Assay for human Nuclear Factor Kappa B (NF-kB) (AID 2282991); conditions: HepG2 Attagene cis-factorial NF-kB reporter mRNA; actives raise or lower the signal
Summary of the method: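 HepG2, transient multi-reporter transfection, cis promoter elements (endogenous TFs). 24 h exposure. Total RNA → RT → PCR → 6-FAM label → HpaI → CE. Gain/loss vs DMSO.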

[16] = biological target: Cellular tumor antigen p53 (Homo sapiens) (UniProt P04637); test: ATG_p53_CIS: Attagene CIS-FACTORIAL HepG2 Assay for human p53 Transcription Factor (AID 2282994); conditions: HepG2 p53 cis-element reporter, Attagene mRNA; actives raise or lower the signal
Chain of Cellular tumor antigen p53 (Homo sapiens) (P04637 whole entry, looked up): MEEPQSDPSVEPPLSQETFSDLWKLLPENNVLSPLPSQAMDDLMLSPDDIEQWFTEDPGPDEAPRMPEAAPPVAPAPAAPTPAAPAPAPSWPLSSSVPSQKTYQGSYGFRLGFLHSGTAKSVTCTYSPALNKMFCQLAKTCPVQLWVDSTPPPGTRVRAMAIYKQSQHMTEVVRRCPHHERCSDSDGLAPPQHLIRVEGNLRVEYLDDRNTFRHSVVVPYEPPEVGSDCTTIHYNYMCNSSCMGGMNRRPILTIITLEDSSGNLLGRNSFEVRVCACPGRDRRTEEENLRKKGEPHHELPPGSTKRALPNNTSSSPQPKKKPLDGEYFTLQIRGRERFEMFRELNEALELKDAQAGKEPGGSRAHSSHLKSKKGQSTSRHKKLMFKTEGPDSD
Summary of the method: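 HepG2 cells transiently transfected with multiplexed cis-regulated reporter transcription units read endogenous TF activity. After 24 h compound exposure, reporter mRNA was quantified by RT-PCR, fluorescent labelling, HpaI digestion and capillary electrophoresis; bidirectional fits versus DMSO baseline.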

[17] = biological target: Nuclear receptor subfamily 1 group I member 2 (Homo sapiens) (UniProt O75469); test: ATG_PXR_TRANS: Attagene TRANS-FACTORIAL HepG2 Assay for human Pregnane X Receptor (PXR) (AID 2283008; active = hit-call score of the fitted dose curve at least 0.9, where 1 is the maximum)
Chain of Nuclear receptor subfamily 1 group I member 2 (Homo sapiens) (O75469 whole entry, looked up, the tested form may be a part): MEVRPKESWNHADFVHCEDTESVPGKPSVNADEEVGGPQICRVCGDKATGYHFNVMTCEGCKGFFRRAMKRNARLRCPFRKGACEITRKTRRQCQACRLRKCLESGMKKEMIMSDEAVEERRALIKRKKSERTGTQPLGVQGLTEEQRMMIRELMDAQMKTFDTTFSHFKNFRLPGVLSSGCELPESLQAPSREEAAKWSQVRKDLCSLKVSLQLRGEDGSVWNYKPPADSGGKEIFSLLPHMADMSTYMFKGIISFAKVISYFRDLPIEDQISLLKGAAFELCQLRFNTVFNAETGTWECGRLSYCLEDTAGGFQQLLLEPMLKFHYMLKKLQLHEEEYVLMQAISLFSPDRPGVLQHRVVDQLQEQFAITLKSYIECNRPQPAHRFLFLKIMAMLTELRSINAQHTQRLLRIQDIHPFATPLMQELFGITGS
Summary of the method: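 HepG2 cells transiently transfected with multiple reporter units, here a PXR-GAL4 chimera driving a GAL4-UAS reporter; 24 h compound exposure. Reporter mRNA measured by RT-PCR, FAM labelling and capillary electrophoresis; gain of signal fitted against DMSO baseline.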

[18] = ATG_XTT_Cytotoxicity: Cytotoxicity Assessment in the Attagene TRANS-FACTORIAL HepG2 Assay (AID 2283584; active = hit-call score of the fitted dose curve at least 0.9, where 1 is the maximum)
Summary of the method: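 HepG2 cells transiently transfected with GAL4-UAS multiple reporter units, dosed 24 h; cytotoxicity read by XTT as loss of signal versus DMSO baseline.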

[19] = ATG_NRF2_ARE_CIS: Attagene CIS-FACTORIAL HepG2 Assay for human Nuclear Factor Erythroid 2 Related Factor 2 (NFR2) response to Antioxidant Response Elements (ARE) (AID 2282992); conditions: HepG2 Attagene ARE/NRF2 reporter, transcription factor activity; actives raise or lower the signal;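 as to AC50: reporter mRNA level measured by RT-PCR and capillary electrophoresis fluorescence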
Summary of the method: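 HepG2 cells transiently transfected with multiplexed cis-regulated reporter transcription units measure endogenous transcription factor activity. Reporter mRNA at 24 h is quantified by RT-PCR, fluorescent labelling and capillary electrophoresis, with bidirectional fitting relative to DMSO.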

[20] = biological target: Hepatocyte nuclear factor 3-beta (Homo sapiens) (UniProt Q9Y261); test: ATG_FoxA2_CIS: Attagene CIS-FACTORIAL HepG2 Assay for human Forkhead box A2 (FOXA2) (AID 2282942); conditions: HepG2 cis-reporter transcription factor activity, 24 h; actives raise or lower the signal
Chain of Hepatocyte nuclear factor 3-beta (Homo sapiens) (Q9Y261 whole entry, looked up): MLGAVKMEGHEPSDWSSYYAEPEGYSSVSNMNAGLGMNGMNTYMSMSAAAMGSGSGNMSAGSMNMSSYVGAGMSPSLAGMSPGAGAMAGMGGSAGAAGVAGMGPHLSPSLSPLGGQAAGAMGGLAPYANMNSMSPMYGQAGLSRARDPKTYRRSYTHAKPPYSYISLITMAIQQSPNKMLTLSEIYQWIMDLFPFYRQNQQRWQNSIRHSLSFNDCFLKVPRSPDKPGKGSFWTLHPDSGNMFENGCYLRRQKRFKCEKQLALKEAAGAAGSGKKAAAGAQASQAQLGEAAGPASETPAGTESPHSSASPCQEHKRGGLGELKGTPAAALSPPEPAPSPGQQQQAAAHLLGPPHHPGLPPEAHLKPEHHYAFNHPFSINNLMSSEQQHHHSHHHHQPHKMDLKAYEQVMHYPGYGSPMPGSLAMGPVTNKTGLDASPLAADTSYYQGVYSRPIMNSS
Summary of the method: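 In transiently transfected human HepG2 cells, promoter-driven reporter mRNA levels after 24 h chemical exposure are determined via RT-PCR with capillary electrophoresis. DMSO serves as baseline for bidirectional fitting.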

CCC(C)c1cc([N+](=O)[O-])cc([N+](=O)[O-])c1OC(=O)C=C(C)C (stereo not given)
outcome [1]: inactive
outcome [2]: inactive
outcome [3]: inactive
outcome [4]: inactive
AC50 [5]: 25.8 µM (active)
outcome [6]: inactive
outcome [7]: inactive
outcome [8]: inactive
AC50 [9]: 27.2 µM (active)
outcome [10]: inactive
outcome [11]: inactive
outcome [12]: inactive
AC50 [13]: 25.5 µM (active)
outcome [14]: inactive
outcome [15]: inactive
AC50 [16]: 48.3 µM (active)
AC50 [17]: 1.6 µM (active)
outcome [18]: inactive

C[C@]12CC[C@H]3[C@@H](CC[C@@]45O[C@@H]4C(O)=C(C#N)C[C@]35C)[C@@H]1CC[C@@H]2O
outcome [1]: inactive
outcome [2]: inactive
AC50 [3]: 64.5 µM (active)
outcome [4]: inactive
outcome [5]: inactive
outcome [6]: inactive
outcome [7]: inactive
outcome [8]: inactive
AC50 [9]: 60 µM (active)
outcome [10]: inactive
outcome [11]: inactive
outcome [12]: inactive
outcome [13]: inactive
outcome [14]: inactive
AC50 [15]: 18.6 µM (active)
AC50 [19]: 58.9 µM (active)
outcome [16]: inactive
AC50 [17]: 27.4 µM (active)
outcome [18]: inactive

COc1cc(OC)c(OC)cc1C=O
outcome [1]: inactive
outcome [20]: inactive
outcome [2]: inactive
outcome [3]: inactive
outcome [4]: inactive
outcome [5]: inactive
outcome [6]: inactive
outcome [8]: inactive
outcome [9]: inactive
outcome [10]: inactive
outcome [11]: inactive
outcome [12]: inactive
outcome [13]: inactive
outcome [14]: inactive
outcome [15]: inactive
outcome [19]: inactive
outcome [16]: inactive
outcome [17]: inactive

CC[N+](=O)[O-]
outcome [20]: inactive
outcome [2]: inactive
outcome [3]: inactive
outcome [4]: inactive
outcome [5]: inactive
outcome [6]: inactive
outcome [7]: inactive
outcome [8]: inactive
outcome [9]: inactive
outcome [11]: inactive
outcome [12]: inactive
outcome [13]: inactive
outcome [14]: inactive
outcome [15]: inactive
outcome [19]: inactive
outcome [16]: inactive
outcome [17]: inactive

CCCCCCCCCCCC#N
outcome [20]: inactive
outcome [3]: inactive
outcome [4]: inactive
outcome [5]: inactive
outcome [6]: inactive
outcome [7]: inactive
outcome [8]: inactive
AC50 [9]: 173 µM (active)
outcome [10]: inactive
outcome [11]: inactive
outcome [12]: inactive
AC50 [13]: 169 µM (active)
outcome [14]: inactive
AC50 [15]: 131 µM (active)
AC50 [19]: 73.4 µM (active)
outcome [16]: inactive
AC50 [17]: 19.5 µM (active)
outcome [18]: inactive

[N-]=[N+]=CC(=O)OC[C@H](N)C(=O)O
outcome [20]: inactive
outcome [2]: inactive
outcome [4]: inactive
outcome [6]: inactive
outcome [7]: inactive
outcome [8]: inactive
outcome [9]: inactive
outcome [10]: inactive
outcome [11]: inactive
outcome [12]: inactive
outcome [13]: inactive
outcome [14]: inactive
outcome [15]: inactive
outcome [16]: inactive
outcome [18]: inactive

CCc1cc(C)cc(CC)c1-c1c(OC(=O)C(C)(C)C)n2n(c1=O)CCOCC2
outcome [3]: inactive
outcome [4]: inactive
outcome [5]: inactive
outcome [6]: inactive
outcome [7]: inactive
outcome [8]: inactive
outcome [9]: inactive
outcome [10]: inactive
outcome [11]: inactive
outcome [12]: inactive
outcome [13]: inactive
outcome [14]: inactive
outcome [15]: inactive
outcome [16]: inactive
outcome [17]: inactive
